Screening results deposited in PubChem BioAssay by National Center for Advancing Translational Sciences (NCATS).
Rows were chosen to be rich in hits. Some 15% of all compounds tested hit in one or more screens of this group.
RORgamma inh: blocks mouse ROR gamma transcriptional activity. Drosophila S2 Gal4-RORgamma UAS-luciferase reporter, 20 h. 310,000 tested, 5.4% active. Potency, µM (doses to about 53.6 µM), without a hit: top-dose activity change, negative = inhibition, usual class: inhibitors. P51450. AID 2551; further: nearly all actives have a fitted effect of over 60% in size
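Using a luciferase readout, inhibitors were identified by reduced reporter activity in Drosophila cells coexpressing a copper-inducible Gal4–ROR gamma fusion and UAS-driven Photinus luciferase, incubated 20 hr after 700 uM copper sulfate.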
TDP1 cell CPT: growth inhibition of DT40 Tdp1-/-;hTDP1 cells with camptothecin (screen for TDP1 inhibitors). 420,000 tested, 12% active. chicken DT40 Tdp1-/-;hTDP1 cells + 20 nM CPT, ATP luminescence, 48 h. Potency, µM (series often up to 46.2 µM), for the others: at the top dose activity change, negative = growth inhibition, actives largely listed as inhibitors; further: nearly all actives have a fitted effect of over 55% in size
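Chicken DT40 Tdp1-/- cells complemented with human TDP1, 400 cells/well, exposed to compounds plus 20 nM camptothecin for at least 48 h at 37 C; viability read as ATP content by CellTiter-Glo luminescence.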
VP16 counter: counter-screen for ROR gamma inhibitors: Gal4-VP16 reporter; AID 2546; 310,000 tested, 3.5% active; Potency, µM (series often up to 53.6 µM), for inactives: at the top dose activity, negative = inhibition, usual class: inhibitors; Drosophila S2 Gal4-VP16 UAS-luciferase, luminescence, 20 h;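 further: Gal4-VP16 expression switched on by copper sulfate through the metallothionein promoter; nearly all actives have a fitted effect of over 50% in size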
ELG1 DNA repair: ELG1-dependent DNA repair inhibition; 330,000 tested, 2.3% active; AID 504467; Potency, µM (series often up to 46.1 µM), without a hit: top-dose activity change, negative = inhibition, most hits filed as inhibitors; HEK293T ELG1-luciferase reporter, luminescence, 16 h; DNA damage induced by 5-fluorouridine; further: nearly all actives have a fitted effect of over 55% in size
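DMSO vehicle served as the neutral condition. Each well held 2,000 cells given 5-fluorouridine plus compound; after 16 hr at 37 °C/5% CO2, ONE-Glo was added and luciferase measured 30 min later.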
TDP1 cell noCPT: qHTS for Inhibitors of human tyrosyl-DNA phosphodiesterase 1 (TDP1): qHTS in cells in absence of CPT; DT40 Tdp1-/- hTDP1 cells, no CPT, ATP luminescence, 48 h; 420,000 tested, 15% active; Potency, µM (highest dose often 46.2 µM), for the others: top-dose activity change, negative = growth inhibition, usual class: inhibitors; further: nearly all actives have a fitted effect of over 55% in size
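Chicken DT40 Tdp1-/- cells complemented with human TDP1, screened without camptothecin (DMSO vehicle only), 400 cells/well. Compounds pin-transferred, cells incubated at 37 °C for at least 48 hr. Growth read as ATP-dependent luminescence (CellTiter-Glo, 30 min at RT).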
ALOX12 inh: blocks human arachidonate 12S-lipoxygenase | Potency, µM (titrated, usually from 108 µM), for the others: top-dose activity change, negative = inhibition, hits mostly inhibitors | P18054 | 580,000 tested, 1.1% active | purified 12hLO, xylenol orange hydroperoxide absorbance
Target sequence (P18054 whole entry, looked up): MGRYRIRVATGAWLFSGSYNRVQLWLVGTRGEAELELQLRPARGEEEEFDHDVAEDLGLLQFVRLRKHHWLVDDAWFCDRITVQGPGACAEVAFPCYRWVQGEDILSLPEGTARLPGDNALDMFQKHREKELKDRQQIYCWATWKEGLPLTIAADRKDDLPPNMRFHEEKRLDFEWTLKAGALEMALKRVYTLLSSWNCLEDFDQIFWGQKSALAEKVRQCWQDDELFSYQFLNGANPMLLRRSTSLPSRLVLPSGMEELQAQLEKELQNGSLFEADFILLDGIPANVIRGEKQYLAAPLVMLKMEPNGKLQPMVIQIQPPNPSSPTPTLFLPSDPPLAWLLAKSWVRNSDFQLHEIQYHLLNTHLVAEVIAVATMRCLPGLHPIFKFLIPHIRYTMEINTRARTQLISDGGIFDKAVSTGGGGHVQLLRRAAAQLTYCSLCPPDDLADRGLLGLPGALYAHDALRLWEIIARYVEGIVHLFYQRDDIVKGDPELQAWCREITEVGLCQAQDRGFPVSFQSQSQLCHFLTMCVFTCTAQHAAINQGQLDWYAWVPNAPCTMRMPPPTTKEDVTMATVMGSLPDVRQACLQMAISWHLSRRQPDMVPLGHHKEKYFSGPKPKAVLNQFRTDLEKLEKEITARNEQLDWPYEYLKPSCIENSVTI
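Purified human 12hLO (150 nM final) in 25 mM Hepes, 0.01% Triton X-100, pH 7.0 was preincubated 15 min at room temperature with compound. Then 40 uM arachidonic acid was added, 30 min. Hydroperoxide was read by Fe-XO absorbance ratio 573/405 nm.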
Starred values were filed as active, the others as inactive; i = inactive; ? = inconclusive; . = no result given; ! = not active in a repeat; [ ] = another dose, or the depositor's remark. The call rests on the fitted dose curve; in most records, active means well fitted curve in the direction sought with a large enough effect; inconclusive means small, poorly fitted or top-dose-only effect, or another doubt; inactive means no such curve, though single readings can be large; an effect the other way counts as inactive or inconclusive. On the % scale 0 is the no-effect control and ±100 the full control effect; potency means the concentration at half of the fitted maximal effect.

SMILES	RORgamma inh	TDP1 cell CPT	VP16 counter	ELG1 DNA repair	TDP1 cell noCPT	ALOX12 inh
CC1=C(C(=O)N2CCN(c3cccc(C)c3C)CC2)C2(CCCCC2)OC1=O	.	21µM*	.	.	21µM*	?
CCCNc1c(NC(=O)Nc2ccccc2F)c(=O)oc2ccccc12	.	.	.	.	.	-7%
C=CCNc1nc(N)c(C(=C(C#N)C#N)c2ccc(Br)cc2)s1	?	?	?	18µM*	?	?
COc1ccc(C)cc1NC(=O)Nc1ccc(C(=O)N2CCCC2)cc1	-13%	26µM*	13%	?	?	i
Cc1cc(C)nc(SC2CC(=O)N(c3ccc(C)c(C)c3)C2=O)n1 (configuration not stated)	1%	?	-2%	-2%	15µM*	10%
CCCCn1c(CN(C)Cc2[nH]c3ccccc3c2C)cnc1S(=O)(=O)CC	.	.	.	.	.	46%
CCOC(=O)C1CCN(C(=S)Nc2cccc(C)c2C)CC1	11µM*	14%	-9%	2%	-14%	8%
Cc1cc(C)nc(NC(N)=NCc2cccnc2)n1	.	.	.	.	.	3%
COc1ccccc1C(=O)Nc1cccc(NC(=O)c2ccccc2OC)n1	26%[1.91 µM]	-23%	2%	?	?	82%
COc1cccc(CN(C)C(=O)c2[nH]c(C)c(C(C)=O)c2C)c1OC	1%	18µM*	?	?	12µM*	-24%
O=C(Nc1nc(-c2ccccn2)cs1)c1ccco1	7.1µM*	5.2µM*	0%	?	1.6µM*	?
Cc1nn(CC(=O)N2CCN(c3ccccc3F)CC2)c(=O)c2nc(C(C)C)sc12	.	.	.	.	.	13%
COc1cc(/C=C2\NC(=O)NC2=O)c(Br)cc1OCc1ccccc1F	.	.	.	.	.	2%
CN(Cc1ccccc1)C(=O)c1ccc(Nc2nc(C(N)Cc3ccc(C(F)(F)F)cc3)cs2)nc1 (configuration not stated)	.	12µM*	.	.	12µM*	?
CCCCCCOc1ccc(/C=N/NC(=O)C2CC2)cc1	-4%	-29%	13%	5%	-8%	2%
O=S(=O)(NCCc1ccc(F)cc1)c1ccc2c(c1)CCCC2	.	.	.	.	.	3%
CC(=O)N1c2ccc(S(=O)(=O)NCCC(=O)Nc3ccc(C)cc3Br)cc2CC1C (configuration not stated)	.	12µM*	.	.	9.2µM*	-7%
Cn1cccc1C(=O)N1CCC2(CCN(C(=O)Nc3ccccc3)CC2)CC1	-5%	?	7%	.	?	-11%[57.4 µM]
Cc1ccc(CN(C(=O)c2ccccc2)c2ccccn2)o1	.	?	.	.	?	-7%
O=C(CCn1c(=O)c2cccn2c2cccnc21)N1CCN(c2ccc(F)cc2)CC1	.	15µM*	.	.	16µM*	-18%
CC(OC(=O)/C=C/c1ccc2ccccc2n1)C(=O)NC1(C#N)CCCCC1 (configuration not stated)	.	.	.	.	.	-21%
N=c1c(C(=O)NC2CCCCC2)cc2c(=O)n3ccccc3nc2n1Cc1ccccc1	1%	?	-11%	-7%	?	-14%
CCCCCCCCCCS(=O)CCCl (configuration not stated)	.	.	.	.	.	7%
C[C@H]1CCC(=O)N([C@H](CSc2ccc(Br)cc2)Cc2ccccc2)CC1	.	18µM*	.	-25%	29µM*	9%
Cc1ccc(NS(=O)(=O)c2ccc(-c3cnc(C4CC4)o3)cc2)c(C)c1	40%	1.5µM*	-17%	4%	1µM*	-27%
SMILES	RORgamma inh	TDP1 cell CPT	VP16 counter	ELG1 DNA repair	TDP1 cell noCPT	ALOX12 inh
COc1ccc(N=C2SCC(c3ccccc3)=NN2C)cc1	39%	?	22%	?	?	?
NS(=O)(=O)c1ccc(CCNC(=O)COc2ccc3ccc(=O)oc3c2)cc1	.	.	.	.	.	9%
COc1cc(O)c(C(=O)/C=C/c2ccc(O)c(OC)c2)c(OC)c1	-13%	?	-12%	.	?	.
Cc1ccc(C(=O)CSC2=C(C#N)C(c3ccco3)C3=C(CC(C)(C)CC3=O)N2)cc1 (configuration not stated)	0%	13µM*	-5%	?	10µM*	19%
CSc1sc(-c2ccnc(=S)[nH]2)c(-c2ccccc2)c1C#N	-26%	22%	7%	-5%	1%	89%
Cc1c(-c2ccccc2)n(Cc2ccccc2)c2ccccc12	.	.	.	.	.	-61%
O=C(O)C[C@@H]1CCN(C(=O)C2CCC2)C[C@@H]1CCN1CCN(c2ccccn2)CC1	.	.	.	.	.	-6%[176 µM]
COc1ccc(NC(=O)C(c2ccnc3ccccc23)n2c(=O)c(-c3ccco3)nc3ccccc32)cc1 (configuration not stated)	.	?	.	.	?	-7%
COc1cc(OC)cc(-c2c(-c3cccs3)c3cc(-c4ccc(OC)c(F)c4)ccc3n2C)c1	.	?	.	15%	18µM*	6%
Cc1cccc(-c2ocnc2C(=O)Nc2ccccc2NC(=O)c2ccccn2)c1	0.56µM*	0.92µM*	8.9µM*	-5%	0.29µM*	31%
O=S(=O)(NC(=S)NC1CCCCC1)c1cccs1	11µM*	7%	-84%	10%	-14%	?
Cc1cc(C)c(Cn2cnc(-c3ccc([N+](=O)[O-])cc3)c2)c(C)c1	44%	13µM*	-23%	-29%	15µM*	-20%
Cc1nc(SC(C)C(=O)NCC2CCCO2)c2cc(-c3ccccc3)sc2n1 (configuration not stated)	.	15µM*	.	?	15µM*	7%
CC(=O)c1c(C)[nH]c(C(=O)OCC(=O)N2CCN(S(=O)(=O)c3ccc(C)cc3)CC2)c1C	.	-28%	.	-13%	?	10%
COCc1nc(-c2ccc(OC3CCN(C(=O)Cc4c[nH]c5ccccc45)C3)cc2)no1 (configuration not stated)	.	.	.	.	.	34%
COc1ccccc1C(OC(=O)c1cccs1)C(=O)NCc1ccco1 (configuration not stated)	-30%[10 µM]	18µM*	0%	-2%	?	-19%
CCOC(=O)C1=C(C)N(C[C@@H]2CC[C@@H](Cc3ccc(-c4ccccc4)cc3)O2)C(=O)NC1c1ccc(SCc2ccco2)c([N+](=O)[O-])c1 (some centres not stated)	.	?	.	2%	?	18µM*
CCc1ccccc1NC(=O)c1ccc2c(c1)nnn2C1CCCC1	.	26µM*	.	.	?	-1%
CN1CCN(c2nc(-c3ccc(C(C)(C)C)cc3)nc3ccccc23)CC1	?	?	?	?	21µM*	32µM*
CCOCCCNC(=O)c1cccc(NC(=O)C2=C(C)OCCS2)c1	-10%	5%	-2%	-2%	3%	4%
